The values that follow come from PubChem BioAssay (Tox21).

Several values for one entry are separate records, joined by “and”; a condition that tells them apart may be missing. Equal entries are not always repeated. Results filed as inconclusive are left out. Activity calls are given as the source filed them. Calls follow the shape of the dose curve; as a rule, active = well fitted cell-killing curve with a large enough effect in the repeat runs; inconclusive = weak or mixed curves, or effect the other way; inactive = no such curve, though single readings can be large or run the other way.
Potency is read from the fitted curve at half-maximal effect.

The nature of the assay: qHTS assay to identify small molecule antagonists of the vitamin D receptor (VDR) signaling pathway - cell viability counter screen (AID 743225). Also: nearly all actives have a fitted effect of over 50% in size. The note with it: VDR-bla HEK293T viability, CellTiter-Glo luminescence, 16 h; series mostly up to 61 µM. Put shortly: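 Compounds were pinned onto VDR-bla HEK 293T cells together with 1-alpha,25-dihydroxyvitamin D3 at 3 nM final. After 16 h at 37C and 5% CO2 plus the reporter readout, cell viability was measured by CellTiter-Glo luminescence (30 min, room temperature).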
A general note: In qHTS, concentration-response curves come from the screen itself.
Turning to `CCCCCCCCCCCCCCCCCCn1cc[n+](C)c1`, the Potency is 19.4 µM (active).
Turning to `C[C@@H]1CC[C@@]2(OC1)O[C@H]1[C@@H](O)[C@H]3[C@@H]4CC[C@H]5C[C@@H](O[C@@H]6O[C@H](CO)[C@H](O[C@@H]7O[C@H](CO)[C@@H](O)[C@H](O[C@@H]8OC[C@@H](O)[C@H](O)[C@H]8O)[C@H]7O[C@@H]7O[C@H](CO)[C@@H](O)[C@H](O[C@@H]8O[C@H](CO)[C@@H](O)[C@H](O)[C@H]8O)[C@H]7O)[C@H](O)[C@H]6O)[C@H](O)C[C@]5(C)[C@H]4CC[C@]3(C)[C@H]1[C@@H]2C`, the Potency was 5.2 µM (active).
In the case of `CC(C)CC(C)Nc1ccc(Nc2ccccc2)cc1` (stereo not given), the Potency was 48.2 µM (active).
To `CC1(c2ccc(Oc3ccccc3)cc2)OC(=O)N(Nc2ccccc2)C1=O` (stereo not given) belongs 39.1 µM (active); to `COc1cc(C=O)cc2c1[C@H](COC(N)=O)[C@]1(OC(C)=O)ON2C[C@H]2[C@@H]1N2C(C)=O`, “inactive”; to `C[C@H]1O[C@@H](O[C@H]2[C@@H](O)C[C@H](O[C@H]3[C@@H](O)C[C@H](O[C@H]4CC[C@@]5(C)[C@H](CC[C@@H]6[C@@H]5CC[C@]5(C)[C@@H](C7=CC(=O)OC7)CC[C@]65O)C4)O[C@@H]3C)O[C@@H]2C)C[C@H](O)[C@@H]1O`, 8.8 nM (active) and 84.9 nM (active).
To `CN(C)c1ccc(N=Nc2ccccc2)cc1` belongs “inactive”; to `COc1ccc(OC)c(CC(C)N)c1` (stereo not given), “inactive”; to `CCCCCCCCCCCCCN1CC(C)OC(C)C1` (stereo not given), “inactive”.
To `O=[N+]([O-])c1ccc2ccc3cccc4ccc1c2c34` belongs “inactive”; to `C=CC(=O)OCCCCOC(=O)C=C`, “inactive”.
Consider `Clc1ccc(C(c2ccc(Cl)cc2)C(Cl)(Cl)Cl)cc1`, for which the Potency entry was “inactive”.
Turning to `CCc1nn(C)c(C(=O)NCc2ccc(C(C)(C)C)cc2)c1Cl`, the Potency was 38.9 µM (active).
To `Nc1ccccc1C(=O)OC/C=C/c1ccccc1` belongs 49.1 µM (active); to `CC[C@H](C)[C@H]1O[C@]2(C=C[C@@H]1C)C[C@@H]1C[C@@H](C/C=C(\C)[C@@H](O[C@H]3C[C@H](OC)[C@@H](O[C@H]4C[C@H](OC)[C@@H](O)[C@H](C)O4)[C@H](C)O3)[C@@H](C)/C=C/C=C3\CO[C@@H]4[C@H](O)C(C)=C[C@@H](C(=O)O1)[C@]34O)O2`, 11.5 µM (active).
To `CN(C)C(=S)S` belongs “inactive”.
Turning to `CC(C)C1CCC(Cc2ccc(Cl)cc2)C1(O)Cn1cncn1` (stereo not given), the Potency was 48.5 µM (active).
To `CCCOCC(=Nc1ccc(Cl)cc1C(F)(F)F)n1ccnc1` belongs 12.3 µM (active); to `O=C(CCl)Nc1ccccc1`, 49 µM (active).
Regarding `N#CSCSC#N`, the Potency was 50.1 µM (active) and 34.3 µM (active).
To `COC12CC[C@@]3(C[C@@H]1C(C)(O)C(C)(C)C)[C@H]1Cc4ccc(O)c5c4[C@@]3(CCN1CC1CC1)[C@H]2O5` (stereo not given in full) belongs “inactive”; to `CCOP(=S)(OCC)OC(Cl)C(Cl)(Cl)Cl` (stereo not given), “inactive”; to `CCN(CC)c1c([N+](=O)[O-])cc(C(F)(F)F)c(N)c1[N+](=O)[O-]`, “inactive”.
To `C[C@H]1CC[C@@H]2[C@@H](C)[C@H]3[C@H](C[C@H]4[C@@H]5CC=C6CC(O[C@@H]7O[C@H](CO)[C@H](O)[C@H](O[C@@H]8O[C@H](CO)[C@@H](O)[C@H](O)[C@H]8O)[C@H]7O[C@H]7O[C@@H](C)[C@H](O)[C@@H](O)[C@H]7O)CC[C@]6(C)[C@H]5CC[C@]34C)N2C1` (stereo not given in full) belongs “inactive”; to `C[C@@H]1O[C@@H](O[C@H]2C[C@@H](O)[C@]3(CO)[C@H]4[C@H](O)C[C@]5(C)[C@@H](C6=CC(=O)OC6)CC[C@]5(O)[C@@H]4CC[C@]3(O)C2)[C@H](O)[C@H](O)[C@H]1O`, 16.5 nM (active) and 107 nM (active); to `CCOC(=O)OC1=C(c2cc(C)ccc2C)C(=O)NC12CCC(OC)CC2` (stereo not given), “inactive”.
To `CCN(CC)C(=S)[S-].CCN(CC)C(=S)[S-].[Zn+2]` belongs 3.06 µM (active); to `Cc1ccc(OP(=O)(Oc2ccccc2)Oc2ccccc2)cc1`, “inactive”; to `CCOCn1c(-c2ccc(Cl)cc2)c(C#N)c(Br)c1C(F)(F)F`, 4.9 µM (active).
Take `CCCCN(CCCC)C(=S)[S-].CCCCN(CCCC)C(=S)[S-].[Zn+2]`: the Potency is 11 µM (active).
